“And” between values parts separate entries of the source, which are not always exact repeats. Equal entries are not always repeated. Inconclusive results are not listed. The source made the active and inactive calls. Unless noted, calls come from the whole dose curve; as a rule, active = well fitted curve in the direction sought with a large enough effect; inconclusive = small, poorly fitted or top-dose-only effect, or another doubt; inactive = no such curve, though single readings can be large; an effect the other way counts as inactive or inconclusive.
Tests used:
[1] = AP1 Signaling Pathway (AID 357; active = well fitted curve in either direction with a large enough effect, not every such curve was filed as active;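 note: ME-180 reporter cells stimulated with EGF at its EC50 level; % is set by controls: 0 for no effect and ±100 for the full control effect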); details: ME-180 AP-1-bla reporter, EGF-induced, beta-lactamase ratio, 5 h; at 38 µM (top of the series)
Method in brief: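 AP-1-bla ME-180 cells, Opti-MEM + 0.5% dialyzed FBS, plated overnight 37 °C. Cpd titration + EC50 EGF, 5 h 37 °C. CCF4 2.5 h RT; ex 405, em 460/530 ratio → %activity, AC50.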

[2] = NFAT Signaling Pathway (AID 444; active = well fitted curve in either direction with a large enough effect, not every such curve was filed as active;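 note: carbachol stimulus at about its EC50 of 1 µM final; % is set by controls: 0 for no effect and ±100 for the full control effect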); details: Jurkat NFAT-bla M1, carbachol, beta-lactamase ratio, 5 h; at 38 µM (top of the series)
Method in brief: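 Jurkat cells carrying an NFAT-driven β-lactamase reporter and co-transfected muscarinic M1 receptor were treated with compound plus carbachol (1 uM final, an EC50 level) for 5 h at 37 °C. CCF4 loading followed for 1 h at RT; 460/530 nm ratio gave %activity.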

[3] = Stat Signaling Pathway (AID 446; active = well fitted curve in either direction with a large enough effect, not every such curve was filed as active;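 note: ME-180 cervical cancer cells given 40 pM IL-6 alongside compound; SIE-controlled beta-lactamase reporter measured as 460/530 nm FRET emission ratio; % is set by controls: 0 for no effect and ±100 for the full control effect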); details: ME-180 SIE beta-lactamase reporter, IL-6 stimulated, 5 h; at 38 µM (top of the series)
Method in brief: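 ME-180 SIE-bla cells; overnight plating; cpd + IL-6 40 pM, 5 h, 37 C; LiveBLAzer 2.5 h RT; 460/530 nm emission ratio. Normalized to 300 pM IL-6 and 125 nM JAK inhibitor controls.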

[4] = target: Glucocorticoid receptor (Homo sapiens) (UniProt P04150); assay: GR-GFP Redistribution (AID 450;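 active = compounds whose dose series gives a full or clear partial fitted curve of increased nuclear translocation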; note: potency is the fitted concentration of half-maximal effect); details: U2OS GR-GFP nuclear translocation, laser cytometry, 2 h
[5] = target: Glucocorticoid receptor (Homo sapiens) (UniProt P04150); assay: GR-EFC Redistribution (AID 451; calls by dose curve; note: potency is the fitted concentration of half-maximal effect); details: CHO-K1 GR-EFC translocation, beta-gal luminescence, 2 h
Method in brief: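 CHO-K1 cells stably expressing nuclear-localized β-gal enzyme acceptor and GR fused C-terminally to the enzyme donor fragment; ligand-driven nuclear translocation restores β-gal by complementation. Compounds titrated up to 46 uM final, 2 h at 37 °C; luminescence read.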

[6] = target: Mitogen-activated protein kinase 10 (Mus musculus) (UniProt Q61831); assay: JNK3 AlphaScreen Assay (AID 530; active = well fitted curve in either direction with a large enough effect, not every such curve was filed as active;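 note: kinase came from lysate of stimulated human HepG2 cells; signal reports phosphorylation of biotinylated GST-cJun 1-79 at Ser73 with 10 µM ATP; % is set by controls: 0 for no effect and ±100 for the full control effect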)
Method in brief: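 JNK3 came from HepG2 lysates pre-activated with IL-1beta and TNF-alpha and phosphorylated biotinylated GST-cJun (1-79) at 10 uM ATP, pH 7.6, room temperature. Compounds were titrated. AlphaScreen signal used anti-phospho-cJun (Ser73) antibody.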

[7] = target: 3',5'-cyclic-AMP phosphodiesterase 4B (Homo sapiens) (UniProt Q07343); assay: qHTS Assay for Inhibitors of PDE-IV (AID 607; active = well fitted activation curve with a large enough effect in the main read-out, with a control signal flat, not every such curve was filed as active; note: % of control where 0% means no effect)
Method in brief: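 ACTOne HEK293 cells carry a modified cAMP-gated CNG channel and express endogenous PDE4; plated 1000 cells/well, compounds up to 22.9 uM final. Membrane-potential dye fluorescence (ex 535/em 590) was read; parental cells received 10 uM forskolin + 100 uM RO 20-1724.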

[8] = target: Guanine nucleotide-binding protein G(i) subunit alpha-1 (Homo sapiens) (UniProt P63096); assay: qHTS Assay for Inhibitors of RGS12 GoLoco Motif Activity (Green Fluorophore) (AID 879);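 note: 0% = labeled peptide with Gαi1 and full inhibition = labeled peptide alone without protein; negative values mean loss of peptide binding seen as reduced polarization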
Method in brief: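 Fluorescence polarization assay: 50 nM Gαi1 with 10 nM FITC-labeled RGS12 GoLoco peptide in 10 mM Tris pH 7.5, 150 mM NaCl, 0.1 mM GDP, 0.05% NP40, 10 min at room temperature with compound.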

[9] = target: Cytochrome P450 2C9 (Homo sapiens) (UniProt P11712); assay: qHTS Assay for Inhibitors and Substrates of Cytochrome P450 2C9 (AID 883); note: % is set by controls: 0 for no effect and ±100 for the full control effect; nearly all actives have a fitted effect of over 60% in size
Method in brief: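 CYP2C9 deoxyluciferin hydroxylation, 37C, 60 min with NADPH regeneration; 10nM enzyme, 100uM Luciferin-H (KM). Glo detection reagent stopped reaction; luminescence normalized to sulphaphenazole (57uM) full inhibition.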

[10] = target: Cytochrome P450 2D6 (Homo sapiens) (UniProt P10635); assay: qHTS Assay for Inhibitors and Substrates of Cytochrome P450 2D6 (AID 891);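 note: luciferin methyl ether substrate demethylated by CYP2D6 with NADPH regeneration; % is set by controls: 0 for no effect and ±100 for the full control effect; nearly all actives have a fitted effect of over 60% in size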
Method in brief: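 Human CYP2D6 (5 nM) with 30 uM Luciferin-ME EGE (at Km) in 100 mM KPO4, compound preincubated 10 min, then NADPH regeneration system for 60 min at room temperature. Luciferin read by luminescence; normalized to 1.43 uM quinidine.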

[11] = target: Cytochrome P450 2C19 (Homo sapiens) (UniProt P33261); assay: qHTS Assay for Inhibitors and Substrates of Cytochrome P450 2C19 (AID 899); note: % is set by controls: 0 for no effect and ±100 for the full control effect; nearly all actives have a fitted effect of over 60% in size
Method in brief: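 In 50mM KPO4, the reaction held 5nM enzyme and KM-level (10uM) Luciferin-H EGE; it ran 60 min at 37C after NADPH regeneration and a 10 min compound preincubation. Luminescence values were scaled to 57uM ketoconazole as complete inhibition.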

[12] = Confirmation and Secondary Assay for Modulators of Hemoglobin Beta Chain Splicing at IVS2 654 locus (AID 910); note: % of control where 0% means no effect
Method in brief: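 HeLa cells stably carrying EGFP interrupted by mutant beta-globin IVS2-654 intron (CMV-driven) were treated with compound for 2 days at 37C; corrected splicing was scored as total peak GFP intensity per well (488 nm excitation, 500-520 nm emission).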

[13] = qHTS Assay for Identification of Small Molecule Agonists for Thrombopoietin (TPO) Signaling Pathway (AID 917); note: % is set by controls: 0 for no effect and ±100 for the full control effect
Method in brief: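 We measured Glycoprotein IIb promoter–luciferase output in IL-3-starved Ba/F3 murine cells expressing the human TPO receptor after 24 hrs at 37 C with compounds and 26 pM TPO.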

[14] = Confirmation and Secondary Assay for Modulators of Hemoglobin Beta Chain Splicing at IVS2 705 locus (AID 930);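 note: HeLa cells stably expressing the EGFP-705 splicing reporter; GFP fluorescence per well restored by corrected splicing of the IVS2-705 intron in EGFP; % of control where 0% means no effect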
Method in brief: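 HeLa cells stably carrying EGFP interrupted by mutant beta-globin intron 2 (IVS2-705) treated 2 days at 37C with compound; 500 nM antisense PNA as control. Correct splicing read as total peak GFP intensity per well by laser-scanning cytometry.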

[15] = target: Muscarinic acetylcholine receptor M1 (Rattus norvegicus) (UniProt P08482); assay: qHTS Assay for Antagonists of Acetylcholine Muscarinic M1 Receptor: Measurement of IP-One Response (AID 944); note: nearly all actives have a fitted effect of over 75% in size
Method in brief: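 CHO cells expressing rat M1 receptor, recovered overnight, were pre-incubated 10 min with compound, then stimulated 30 min with carbachol at EC80 (200 nM) in LiCl-containing buffer, pH 7.4. IP1 accumulation was read by HTRF (620/665 nm).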

[16] = target: Pyruvate kinase (Leishmania mexicana) (UniProt Q27686); assay: qHTS Validation Assay for Inhibitors of Leishmania Mexicana Pyruvate Kinase (AID 945);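 note: 0% = DMSO only neutral control wells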
Method in brief: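 Eight-point qHTS titrations in triplicate, data normalized to DMSO neutral control. Reaction: 0.2 nM LmPYK E451W mutant, 0.5 mM PEP, 0.1 mM ADP, 7 mM MgCl2, pH 7.2, one hour at room temperature; luminescent ATP detection.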

[17] = target: Pyruvate kinase PKM (Homo sapiens) (UniProt P14618); assay: qHTS Assay for Activators of Human Muscle Pyruvate Kinase (AID 954; active = well fitted curve in the direction sought with a large enough effect, not every such curve was filed as active;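 note: 0% = uninhibited enzyme and -100% = no enzyme or full thiadiazolimine inhibition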)
Method in brief: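 Luminescence from a luciferase ATP-detection/stop reagent reported PKM2 activity. Reactions contained 0.1 nM purified human enzyme, 0.5 mM PEP, 0.1 mM ADP and 7 mM MgCl2 at pH 7.2, run 1 h at RT.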

[18] = target: Alpha-galactosidase A (Homo sapiens) (UniProt P06280); assay: Counterscreen for Glucocerebrosidase Inhibitors: qHTS Assay for Human alpha-Galactosidase at pH 4.5 (AID 992); note: 0% is about no effect
Method in brief: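 Enzyme at 2 nM final was combined with compound (0.7 nM to 77 uM) and 80 uM 4-methylumbelliferyl alpha-D-galactopyranoside in 50 mM citric acid, 0.005% Tween-20, pH 4.5. After 20 min at room temperature, fluorescence was read (Ex 365/Em 440 nm); AC50 came from Hill fits.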

[19] = target: alpha-glucosidase (Oryza sativa, rice) (UniProt Q653V4); assay: Counterscreen for Glucocerebrosidase Inhibitors: qHTS Assay for Rice alpha-Glucosidase at pH 5.0 (AID 997);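 note: 0% = full activity with enzyme and -100% = basal without enzyme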
Method in brief: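 Rice alpha-glucosidase (4 nM final) with 400 uM 4-methylumbelliferyl-alpha-D-glucopyranoside in citrate buffer pH 5.0, 20 min at room temperature, stopped at pH 10; fluorescence 365/440 nm, compounds 0.7 nM–77 uM, AC50 from Hill fits.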

[20] = Validation of Assay for Modulators of Lamin A Splicing (AID 1459; active = well fitted curve in the direction sought with a large enough effect in the signal ratio; the % refers to the signal ratio;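 note: cells exposed to compound for two days before reading; 0% is about no effect; ratio rise marks activators and ratio drop marks inhibitors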)
Method in brief: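 Splicing correction is reported by an EGFP-containing lamin A minigene in stably transfected S3 HeLa cells, while DsRed2 controls for viability and nonspecific signal. Cells are exposed to compounds for 48 hrs before the GFP over RFP ratio is taken.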

[21] = qHTS Assay for Lipid Storage Modulators (AID 1519; calls by dose curve); details: Drosophila S3 cells, BODIPY lipid droplet/cell ratio, laser cytometry, cells loaded with oleic acid
Method in brief: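 Cells seeded at 5,000 per well were treated with compounds over a concentration series and loaded with oleic acid (400 uM, as added). Lipid droplet fluorescence (488 nm excitation, 500-530 nm channel) was read by laser-scanning cytometry and normalized to 20 uM Triacsin C.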

Glucocorticoid receptor (Homo sapiens), sequence (P04150 whole entry, looked up, the tested form may be a part): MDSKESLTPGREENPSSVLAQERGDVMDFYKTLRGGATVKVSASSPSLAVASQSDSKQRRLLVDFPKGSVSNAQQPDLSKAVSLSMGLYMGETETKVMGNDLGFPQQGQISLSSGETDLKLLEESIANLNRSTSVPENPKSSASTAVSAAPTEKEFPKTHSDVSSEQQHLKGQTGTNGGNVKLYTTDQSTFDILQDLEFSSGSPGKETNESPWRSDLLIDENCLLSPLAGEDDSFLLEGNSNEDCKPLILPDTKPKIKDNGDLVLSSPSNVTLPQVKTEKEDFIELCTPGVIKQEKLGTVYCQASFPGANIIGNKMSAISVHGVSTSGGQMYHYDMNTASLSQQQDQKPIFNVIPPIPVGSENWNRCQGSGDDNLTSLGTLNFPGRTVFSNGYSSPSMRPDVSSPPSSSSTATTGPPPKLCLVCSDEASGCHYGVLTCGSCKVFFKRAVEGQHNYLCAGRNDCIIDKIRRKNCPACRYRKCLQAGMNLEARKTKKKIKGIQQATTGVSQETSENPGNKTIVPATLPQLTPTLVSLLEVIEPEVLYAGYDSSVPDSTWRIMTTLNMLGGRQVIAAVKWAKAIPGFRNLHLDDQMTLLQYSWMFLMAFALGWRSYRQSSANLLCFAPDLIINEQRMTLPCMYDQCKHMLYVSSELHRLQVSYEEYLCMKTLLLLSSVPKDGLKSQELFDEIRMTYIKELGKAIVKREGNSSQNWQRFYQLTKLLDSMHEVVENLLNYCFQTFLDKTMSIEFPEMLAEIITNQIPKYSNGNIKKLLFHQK
Cytochrome P450 2C9 (Homo sapiens), sequence (P11712 whole entry, looked up): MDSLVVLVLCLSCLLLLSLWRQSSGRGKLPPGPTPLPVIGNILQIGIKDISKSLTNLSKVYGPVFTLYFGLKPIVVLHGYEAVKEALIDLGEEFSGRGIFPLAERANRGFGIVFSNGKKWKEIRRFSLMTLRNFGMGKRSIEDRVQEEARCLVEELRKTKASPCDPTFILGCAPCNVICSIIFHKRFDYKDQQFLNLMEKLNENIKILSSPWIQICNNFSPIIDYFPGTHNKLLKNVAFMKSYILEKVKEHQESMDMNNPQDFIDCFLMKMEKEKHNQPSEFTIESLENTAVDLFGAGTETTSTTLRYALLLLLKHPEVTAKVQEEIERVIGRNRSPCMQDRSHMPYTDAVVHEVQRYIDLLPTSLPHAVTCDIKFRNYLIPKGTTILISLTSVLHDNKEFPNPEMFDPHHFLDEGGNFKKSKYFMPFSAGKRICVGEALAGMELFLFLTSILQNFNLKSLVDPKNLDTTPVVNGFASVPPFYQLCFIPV
3',5'-cyclic-AMP phosphodiesterase 4B (Homo sapiens), sequence (Q07343 whole entry, looked up): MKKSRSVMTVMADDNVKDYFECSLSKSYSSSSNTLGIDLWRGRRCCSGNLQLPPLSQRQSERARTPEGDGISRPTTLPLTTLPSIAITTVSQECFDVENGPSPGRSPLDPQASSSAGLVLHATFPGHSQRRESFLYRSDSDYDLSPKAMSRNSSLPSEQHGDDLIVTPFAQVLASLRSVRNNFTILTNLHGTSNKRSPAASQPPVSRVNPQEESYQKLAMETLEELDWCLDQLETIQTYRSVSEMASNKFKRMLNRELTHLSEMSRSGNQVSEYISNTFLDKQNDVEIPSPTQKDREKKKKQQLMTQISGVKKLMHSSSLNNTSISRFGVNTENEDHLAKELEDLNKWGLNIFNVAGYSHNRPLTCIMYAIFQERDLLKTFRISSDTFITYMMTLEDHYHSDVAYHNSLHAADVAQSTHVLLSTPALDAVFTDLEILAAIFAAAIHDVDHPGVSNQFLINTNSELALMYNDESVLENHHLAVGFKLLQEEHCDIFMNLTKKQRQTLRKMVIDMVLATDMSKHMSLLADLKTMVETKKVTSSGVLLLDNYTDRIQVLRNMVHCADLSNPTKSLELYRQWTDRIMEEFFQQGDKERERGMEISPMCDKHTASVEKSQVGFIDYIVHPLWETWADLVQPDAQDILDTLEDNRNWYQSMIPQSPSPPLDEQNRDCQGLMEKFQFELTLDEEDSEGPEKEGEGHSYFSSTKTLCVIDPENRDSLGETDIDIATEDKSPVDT
Cytochrome P450 2D6 (Homo sapiens), sequence (P10635 whole entry, looked up): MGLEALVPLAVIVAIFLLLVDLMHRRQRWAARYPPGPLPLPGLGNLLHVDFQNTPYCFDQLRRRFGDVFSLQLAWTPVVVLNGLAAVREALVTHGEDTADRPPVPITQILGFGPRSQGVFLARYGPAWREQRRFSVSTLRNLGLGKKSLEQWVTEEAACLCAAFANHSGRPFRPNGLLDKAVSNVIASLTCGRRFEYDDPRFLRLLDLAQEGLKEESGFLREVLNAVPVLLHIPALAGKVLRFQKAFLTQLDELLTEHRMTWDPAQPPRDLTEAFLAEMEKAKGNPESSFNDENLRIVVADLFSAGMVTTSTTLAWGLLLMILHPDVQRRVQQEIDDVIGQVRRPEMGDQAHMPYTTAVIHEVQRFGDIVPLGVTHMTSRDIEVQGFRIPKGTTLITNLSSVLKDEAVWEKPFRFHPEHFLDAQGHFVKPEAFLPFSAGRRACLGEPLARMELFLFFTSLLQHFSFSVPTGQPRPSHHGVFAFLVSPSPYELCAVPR
Muscarinic acetylcholine receptor M1 (Rattus norvegicus), sequence (P08482 whole entry, looked up): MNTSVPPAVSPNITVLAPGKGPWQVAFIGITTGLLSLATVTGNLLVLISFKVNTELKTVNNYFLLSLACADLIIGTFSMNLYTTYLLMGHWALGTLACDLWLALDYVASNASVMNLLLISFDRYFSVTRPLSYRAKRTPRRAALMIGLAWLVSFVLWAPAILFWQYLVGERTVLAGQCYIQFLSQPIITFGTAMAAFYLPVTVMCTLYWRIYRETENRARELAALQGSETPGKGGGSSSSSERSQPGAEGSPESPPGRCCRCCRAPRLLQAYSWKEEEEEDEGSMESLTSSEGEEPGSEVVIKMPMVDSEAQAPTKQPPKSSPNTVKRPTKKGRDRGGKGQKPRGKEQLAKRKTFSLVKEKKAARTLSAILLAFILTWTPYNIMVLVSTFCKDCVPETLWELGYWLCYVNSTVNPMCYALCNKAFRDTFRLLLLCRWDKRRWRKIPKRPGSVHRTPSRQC
Guanine nucleotide-binding protein G(i) subunit alpha-1 (Homo sapiens), sequence (P63096 whole entry, looked up): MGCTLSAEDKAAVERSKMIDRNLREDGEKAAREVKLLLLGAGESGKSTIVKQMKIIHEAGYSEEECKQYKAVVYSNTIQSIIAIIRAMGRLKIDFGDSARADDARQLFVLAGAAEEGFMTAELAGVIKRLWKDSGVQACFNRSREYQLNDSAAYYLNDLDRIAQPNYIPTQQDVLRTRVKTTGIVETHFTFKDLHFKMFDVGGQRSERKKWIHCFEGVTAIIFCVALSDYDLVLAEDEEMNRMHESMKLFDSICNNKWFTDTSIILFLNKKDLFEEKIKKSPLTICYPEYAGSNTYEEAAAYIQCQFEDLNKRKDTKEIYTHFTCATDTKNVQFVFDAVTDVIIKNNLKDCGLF
Pyruvate kinase (Leishmania mexicana), sequence (Q27686 2-499 E452W): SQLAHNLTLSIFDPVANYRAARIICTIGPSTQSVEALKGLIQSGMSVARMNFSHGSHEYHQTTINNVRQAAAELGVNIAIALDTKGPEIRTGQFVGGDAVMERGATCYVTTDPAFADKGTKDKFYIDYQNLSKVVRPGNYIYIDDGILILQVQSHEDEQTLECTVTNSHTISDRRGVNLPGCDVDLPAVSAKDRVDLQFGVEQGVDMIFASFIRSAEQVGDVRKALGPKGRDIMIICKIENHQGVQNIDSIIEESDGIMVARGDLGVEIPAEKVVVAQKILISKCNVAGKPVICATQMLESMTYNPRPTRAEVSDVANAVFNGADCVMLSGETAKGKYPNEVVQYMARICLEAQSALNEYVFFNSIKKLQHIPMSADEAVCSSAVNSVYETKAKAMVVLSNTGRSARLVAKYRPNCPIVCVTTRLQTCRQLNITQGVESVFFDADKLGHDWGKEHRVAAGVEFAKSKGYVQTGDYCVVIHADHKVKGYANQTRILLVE
Pyruvate kinase PKM (Homo sapiens), sequence (P14618 whole entry, looked up): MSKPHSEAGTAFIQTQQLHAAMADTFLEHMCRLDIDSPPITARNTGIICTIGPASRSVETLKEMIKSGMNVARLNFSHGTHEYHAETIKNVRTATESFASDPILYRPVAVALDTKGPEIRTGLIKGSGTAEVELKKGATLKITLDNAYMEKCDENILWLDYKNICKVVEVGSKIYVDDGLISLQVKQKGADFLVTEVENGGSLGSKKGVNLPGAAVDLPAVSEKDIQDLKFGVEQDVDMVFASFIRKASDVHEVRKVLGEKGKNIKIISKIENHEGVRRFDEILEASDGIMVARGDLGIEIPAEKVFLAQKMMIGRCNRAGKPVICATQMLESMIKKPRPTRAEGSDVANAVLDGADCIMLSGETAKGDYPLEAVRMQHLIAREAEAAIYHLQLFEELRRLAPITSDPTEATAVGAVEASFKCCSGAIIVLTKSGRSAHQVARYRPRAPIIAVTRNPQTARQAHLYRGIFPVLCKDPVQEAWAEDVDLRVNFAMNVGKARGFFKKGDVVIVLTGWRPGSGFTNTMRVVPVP
Cytochrome P450 2C19 (Homo sapiens), sequence (P33261 whole entry, looked up): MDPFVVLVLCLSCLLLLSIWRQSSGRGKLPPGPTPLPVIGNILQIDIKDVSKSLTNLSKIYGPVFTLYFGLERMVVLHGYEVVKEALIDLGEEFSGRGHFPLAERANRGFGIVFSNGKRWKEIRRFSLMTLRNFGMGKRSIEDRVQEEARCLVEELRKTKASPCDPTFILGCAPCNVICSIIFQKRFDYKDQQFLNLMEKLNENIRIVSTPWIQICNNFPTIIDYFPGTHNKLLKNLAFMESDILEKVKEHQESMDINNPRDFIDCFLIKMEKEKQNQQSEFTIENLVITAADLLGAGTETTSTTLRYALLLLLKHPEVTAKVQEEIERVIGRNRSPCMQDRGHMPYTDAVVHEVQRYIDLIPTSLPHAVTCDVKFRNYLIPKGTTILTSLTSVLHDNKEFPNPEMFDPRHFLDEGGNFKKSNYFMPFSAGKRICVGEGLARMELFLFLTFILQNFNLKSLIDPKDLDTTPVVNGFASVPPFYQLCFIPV

O=C(O)c1cc(=O)c2ccc(Cl)cc2[nH]1
15.1% and -2.23%: max response ([21]; measured here: cell count channel max response)
inactive: activity change, negative = inhibition [1] -5.86% | activity change, negative = inhibition [2] 3.07% | activity, negative = inhibition [3] 42.7% | Potency [4] > 46 µM | Potency [5] > 46 µM | Potency [6] | Potency [7] | outcome [8] | Potency [9] | Potency [10] | Potency [11] | outcome [12] | Potency [13] | outcome [14] | Potency [15] | Potency [16] | outcome [17] | outcome [18] | outcome [19] | outcome [20] | activity change, negative = inhibition ([21]; at 57.5 µM (top of the series)) 4.77% and 6.7%
22.6% and 6.02%: max response ([21]; measured here: lipid channel max response)

Reference: PubChem BioAssay (NCATS)
